From PubChem BioAssay (NCI) come the findings set out here.

Common to all, as to experiment: NCI-60 one-dose screen, 48 h (100 = growth as untreated, 0 = no growth, -100 = all killed)
What all share (settings): 10 µM unless noted

The subject of assay [1] is HCT-15 colon.
Assay [2] concerns HT29 colon.
The test system of assay [3] is SNB-75 CNS.
The test system of assay [4] is SNB-19 CNS.
Assay [5] has as its system U251 CNS.
The test system of assay [6] is PC-3 prostate.
The subject of assay [7] is SK-MEL-5 melanoma.
The test system of assay [8] is UACC-62 melanoma.
The subject of assay [9] is LOX IMVI melanoma.
For assay [10], the system named is SK-MEL-28 melanoma.
The subject of assay [11] is SK-MEL-2 melanoma.
Assay [12] concerns EKVX NSCLC.
The subject of assay [13] is SN12C renal.
Assay [14] deals with UO-31 renal.
Assay [15] relates to TK-10 renal.
For assay [16], the system named is ACHN renal.
Assay [17] has as its system CAKI-1 renal.
In assay [18] the test system is A498 renal.
Assay [19] concerns CCRF-CEM leukemia.
In assay [20] the test system is HL-60(TB) leukemia.

Compounds without any hit were thinned out: in the full panel of roughly 83,000, 20% have a hit.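 Activity criterion: percent growth below 10, measured after cells in 96-well plates were exposed to a single compound concentration for 48 hours.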 Unmarked numbers belong to inactive results. The source made the active and inactive calls.

As to `CCC1(NC(=O)c2cc(F)c(F)c(F)c2F)C(=O)NC(=O)N(C(C)C)C1=O` (stereo not given), the growth in assay [1] is 12.4%; in [2] it was 76.6%; in assay [3], 88.4%; in [4], 92.7%; in [5], 90.6%; in assay [6], 93%. For the same molecule, the growth was 64.7% in assay [7]; 48.6% in [8]; 42% in [9]; 53.2% in assay [10]; 68.4% in [11]; 93.1% in [12]. The growth in [13] was 81.7%; in [14], 68.2%; in [15] it was 123%; in assay [16], 96.6%; in assay [17] it was 93.6%; in assay [18] it was 98.2%. Moreover, in assay [19], the growth was 87.3%.

In the case of `O=[P+](O)c1cccnc1`, the growth in [1] is 106%; in assay [2] it was 93.7%; in [3] it was 94.3%; in assay [4] it was 106%; in [5] it was 99.6%; in [6], 96.7%. Moreover, the growth in [7] was 102%; in assay [8] it was 103%; in assay [9], 98.1%; in [10] it was 106%; in assay [11], 106%; in assay [12], 101%. In addition, the growth in assay [13] was 102%; in assay [14], 91.5%; in assay [15], 103%; in assay [17], 102%; in [18] it was 111%; in assay [20], 107%. Moreover, the growth in assay [19] is 98.3%.

Regarding `Cc1ccc(P(=O)(O)O)cc1`, the growth in assay [1] is 107%; in [2] it was 109%; in assay [3] it was 107%; in assay [4], 97.9%; in [5] it was 101%; in [6], 107%. The growth in assay [7] was 107%; in [8] it was 98.6%; in assay [9], 104%; in assay [10], 112%; in [11], 109%; in assay [12], 100%. Further, the growth in assay [13] was 97.7%; in assay [14], 96.6%; in [15], 102%; in [17], 97.2%; in assay [18] it was 115%; in assay [20] it was 107%. In addition, the growth in assay [19] is 114%.

For the molecule `COC(=O)CCP(CCC(=O)OC)c1ccccc1`, the growth in assay [1] is 106%; in [2] it was 106%; in assay [3], 89.5%; in [4] it was 119%; in assay [5], 99.3%; in [6] it was 99.9%. The growth in assay [7] is 103%; in [8], 97.9%; in assay [9], 100%; in assay [10] it was 103%; in [11], 110%; in assay [12], 93.9%. In addition, the growth in assay [13] was 99.5%; in assay [14] it was 91.4%; in [15], 109%; in assay [17], 94.6%; in assay [18], 123%; in assay [20] it was 98.5%. In addition, the growth in assay [19] was 109%.

In the case of `N#CCC(=O)c1ccccc1`, the growth in [1] is 99.8%; in [2] it was 110%; in assay [3], 84.3%; in assay [4], 111%; in assay [5], 101%; in [6], 95.2%. In addition, the growth is 104% in [7]; 107% in assay [8]; 103% in assay [9]; 114% in [10]; 114% in [11]; 99% in assay [12]. The growth was 109% in assay [13]; 79% in assay [14]; 119% in [15]; 106% in [16]; 101% in assay [17]; 117% in assay [18]. The growth in assay [20] is 98.4%; in assay [19], 110%.

Take `Oc1cc(Cl)ccc1Oc1ccc(Cl)cc1Cl`: the growth in assay [1] is 14.4%; in assay [2], 87.4%; in [3], 48.3%; in assay [4], 23.7%; in [5] it was 8.21% (active); in [6], 39%. For the same molecule, the growth in assay [7] is -32% (active); in assay [8], 24.4%; in assay [9], 11.5%; in assay [10], 46.8%; in assay [11] it was 16.6%; in assay [12] it was 42.7%. The growth in assay [13] is 10.9%; in assay [14], -0.646% (active); in assay [15], 102%; in assay [17], 90.5%; in [18], 103%; in assay [20], -24.9% (active). In addition, in [19], the growth was 24.8%.

For `S=P(SP(=S)(c1ccccc1)c1ccccc1)(c1ccccc1)c1ccccc1`, the growth was 97% in [1]; 101% in assay [2]; 91.2% in assay [3]; 103% in assay [4]; 101% in assay [5]; 93.5% in assay [6]. Further, the growth in [7] is 99.9%; in assay [8], 88.7%; in assay [9], 98.5%; in assay [10], 111%; in [11], 96.6%; in assay [12], 97.6%. Besides, the growth in assay [13] was 97.5%; in assay [14] it was 95.2%; in [15], 96.8%; in [16] it was 99.4%; in assay [17], 97.9%; in assay [18] it was 98.3%. Further, the values for the growth in [20] and in [19] were 48.5% and -61.3% (active), respectively.
